Pf growth 96h – P. falciparum growth inhibition at 96 hours; 320,000 tested, 6.9% active; P. falciparum luciferase reporter growth, 96 h; Potency, µM (top dose mostly 28.7 µM), actives largely listed as inhibitors
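Erythrocytes infected with luciferase-expressing P. falciparum were dispensed at 2% hematocrit and 0.05% parasitemia (final), then incubated with compounds 96 hours at 37 C in 5% CO2. Luminescence after detection reagent addition reported growth.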
Sm TGR inh – blocks Schistosoma mansoni thioredoxin glutathione reductase; Q962Y6; purified TGR, DTNB reduction, TNB absorbance 405 nm; AID 485364; Potency, µM (series often up to 114 µM), hits mostly inhibitors; 360,000 tested, 3% active; also: nearly all actives have a fitted effect of over 60% in size
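Kinetic colorimetric format: TGR-catalysed, NADPH-driven DTNB reduction monitored via TNB absorbance. Enzyme dispensed at 20 nM; compound exposure 15 min at room temperature before reaction start.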
Pf growth 48h – inhibits P. falciparum growth in the first generation, 48 h; P. falciparum luciferase growth in erythrocytes, 48 h; Potency, µM (doses to about 28.7 µM), usual class: inhibitors; 310,000 tested, 5.9% active
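Growth was read as firefly luciferase luminescence after a 48 h, 37 C, 5% CO2 exposure of compounds to reporter-bearing P. falciparum cultures (0.1% parasitemia, 2% hematocrit final) in Albumax-supplemented RPMI 1640.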
NS1 inh – inhibitors of influenza NS1 protein function; AID 2326; Potency, µM (titrated, usually from 46.1 µM); 270,000 tested, 0.4% active; calls by dose curve; also: actives are rising curves; nearly all actives have a fitted effect of over 50% in size
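Compounds were scored for reversing the slow growth caused by influenza A NS1 in S. cerevisiae, measured by optical density at 600 nm. Assay medium contained 2% galactose at pH 6.0; NS1-free yeast of the same strain were the positive control.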
Shiga inhibitor – blocks Shiga toxin action in Vero cells | Vero cells, Shiga toxin protein synthesis inhibition reporter | inhibition, % at 38.7 µM | 290,000 tested, 9.2% active | AID 2315; in the data active = inhibition mostly above about 28%, no sharp cut-off; inactive = mostly below about 43%
Cycloheximide cs – counter-screen for Shiga toxin inhibitors: cycloheximide protein synthesis inhibition. cell reporter, cycloheximide protein synthesis inhibition counterscreen. max response, %. 300,000 tested, 12% active. AID 2314; in the data active = max response mostly above about 13%, no sharp cut-off; inactive = mostly below about 14%; also: read at 38.3 µM for the half of the compounds with a filed dose
Large screens that a line does not name were inactive. An excerpt weighted towards active compounds, which were near 21% of everything screened. Unless noted, calls follow the shape of the dose curve; as a rule, active = well fitted curve in the direction sought with a large enough effect; inconclusive = small, poorly fitted or top-dose-only effect, or another doubt; inactive = no such curve, though single readings can be large; an effect the other way counts as inactive or inconclusive.

CCOc1ccc(NS(=O)(=O)c2ccc3ncsc3c2)cc1	Pf growth 96h 3.7µM
CN(Cc1ccccc1)C(=O)CCC1CCN(C(=O)CCC(F)(F)F)CC1	Cycloheximide cs 32.1 (no result: Shiga inhibitor)
COc1ccc(NC(=O)C2CCC(CNS(=O)(=O)c3cccs3)CC2)cc1 (centres undefined)	Pf growth 96h 13.1µM (no result: NS1 inh)
O=C(NC(C(=O)N/N=C/c1ccccc1)c1n[nH]c(=O)c2ccccc12)c1ccccc1 (centres undefined)	Pf growth 48h inconclusive
Cc1cc(C)c2cc(C(c3nnnn3CC3CCCO3)N3CCN4CCCC4C3)c(=O)[nH]c2c1 (centres undefined)	Sm TGR inh 22µM, Pf growth 48h 15µM, NS1 inh inconclusive
Cc1ccc(NC(=O)C2CCCN2C(=O)NC2CCCCC2)cc1 (centres undefined)	Pf growth 96h inconclusive
Cc1ccc(O)c(NC(=O)c2onc(C)c2Cl)c1	Pf growth 48h 12µM, Shiga inhibitor 66, Cycloheximide cs 30
CCCCC(CC)CNC(=O)CN(C)S(=O)(=O)c1cccc2nsnc12 (centres undefined)	Pf growth 48h inconclusive, Shiga inhibitor 53
Nc1n[nH]c(-c2cccc([N+](=O)[O-])c2)n1	none
CCOC(=O)C1=C(C)N(CC(C)C)C(=O)C1	none
COc1ccc(S(=O)(=O)N(C)c2ccc(C(=O)N3CCN(c4ccccc4)CC3)cc2)cc1OC	Pf growth 96h inconclusive, Pf growth 48h 15µM
CCOC(=O)N1CCc2c(sc3c2c(=O)n(CCc2ccccc2)c(=O)n3Cc2c(F)cccc2Cl)C1	none (no result: Pf growth 96h, Pf growth 48h, NS1 inh, Shiga inhibitor, Cycloheximide cs)
CCOC(=O)C(=CN=C(N)Nc1nc2ccccc2o1)C(=O)OCC	Pf growth 96h 10.4µM, Shiga inhibitor 31.4, Cycloheximide cs 13.5
O=C1C(C=NCCCn2ccnc2)=C(O)c2ccccc21	none (no result: Pf growth 96h, Sm TGR inh, Pf growth 48h, Shiga inhibitor, Cycloheximide cs)
CCN(Cc1ccccc1)S(=O)(=O)c1csc(C(N)=O)c1	none
CCC[C@@H]1CCCC/C=C\CCCC(=O)OCCN1C(=O)OC(C)(C)C	Pf growth 96h inconclusive, Pf growth 48h inconclusive (no result: NS1 inh, Shiga inhibitor, Cycloheximide cs)
O=S(=O)(NCc1cccs1)c1ccc(Cl)s1	Pf growth 96h 7.38µM
COC(=O)c1sccc1NC(=O)Nc1ccc(OC)c(OC)c1	Pf growth 96h inconclusive, Pf growth 48h inconclusive
COc1ccc(OC)c(NC(=O)c2cnc3n(c2=O)CCS3)c1	Pf growth 96h 8.3µM (no result: Pf growth 48h)
Cn1cccc1CNC(=O)Nc1ccc(Cl)c(Cl)c1	Cycloheximide cs 37
CCn1c(SCC(=O)c2ccc(NC(C)=O)c(OC)c2)nnc1-c1ccc(NS(C)(=O)=O)cc1	none
COc1ccc(NC(=O)c2oc3c(c2C)-c2nn(Cc4ccccc4Cl)cc2CC3)cc1OC	none (no result: Pf growth 96h, Pf growth 48h, NS1 inh, Shiga inhibitor, Cycloheximide cs)
Cc1c(NC(=O)COC(=O)c2ccc(S(=O)(=O)N3CCOCC3)cc2)c(=O)n(-c2ccccc2)n1C	none (no result: NS1 inh)
Cc1cc(C)c(COc2ccc(/C=N/n3c(C)n[nH]c3=S)cc2)c(C)c1	Pf growth 48h 11.7µM, Shiga inhibitor 29.9
O=Cc1ccccc1Oc1ccccc1	none
COC(=O)[C@]1(C)N[C@H](c2ccc(-c3ccc(Cl)c(Cl)c3)c(OC)c2)[C@@H]2C(=O)N(C)C(=O)[C@@H]21	Pf growth 96h 3.3µM, Sm TGR inh inconclusive, Pf growth 48h 5.2µM (no result: NS1 inh, Shiga inhibitor, Cycloheximide cs)
CCCC(=O)N(c1ccc2oc3c(c2c1)CCCC3)S(=O)(=O)c1ccc(CC)cc1	none (no result: Pf growth 96h, Pf growth 48h, NS1 inh, Shiga inhibitor, Cycloheximide cs)
O=C(Nc1ccc(Cl)cc1Cl)c1ccc2c(c1)OCCO2	none (no result: NS1 inh, Shiga inhibitor, Cycloheximide cs)
COc1ccc(C2C3=C(CC(c4ccco4)CC3=O)Nc3ccccc3N2C(C)=O)cc1 (centres undefined)	none
Cc1cc2c(ncn2Cc2ccccc2)c([N+](=O)[O-])c1C	Pf growth 96h inconclusive, Pf growth 48h inconclusive
COc1cccc(/C=N/Nc2c(Cl)cncc2Cl)c1O	Shiga inhibitor 84, Cycloheximide cs 32
Cc1ccc(NC(=O)c2ccc(OCC3CCCO3)cc2)cc1 (centres undefined)	Shiga inhibitor 103.9, Cycloheximide cs 57.1
CCCCC1C2=C(CC(C)(C)CC2=O)OC2=C1C(=O)CC(C)(C)C2	Pf growth 96h 12µM, Pf growth 48h inconclusive
NC(=O)c1ccccc1NC(=O)/C=C/c1ccccc1	Shiga inhibitor 63, Cycloheximide cs 34
COc1cc(CN2CC(=O)N(c3cccc(Cl)c3C)C2=S)cc(OC)c1OC	Pf growth 48h 2.6µM
O=C(O)CN1C2=NCCCN2c2ccccc21	none

Compound activity as filed in PubChem BioAssay.
